A short description of experiment [1]: ATG_M_32_CIS: Attagene CIS-FACTORIAL HepG2 Assay for M32 Transcription Factor (Internal Marker) (AID 2282949).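 Also: background control marker of the multiplexed CIS panel rather than a real target.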 The conditions noted are these: HepG2 Attagene cis-factorial M32 reporter, mRNA; actives raise or lower the signal. Summed up: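 Following 24 h chemical exposure of HepG2 cells transiently expressing cis-promoter reporter constructs, reporter transcript levels were determined by RT-PCR with fluorescent labelling and capillary electrophoresis, then fitted bidirectionally against DMSO.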

Experiment [2] in a line: ATG_M_06_CIS: Attagene CIS-FACTORIAL HepG2 Assay for M06 Transcription Factor (Internal Marker) (AID 2282950). The conditions noted are these: HepG2 Attagene CIS-FACTORIAL M06 internal marker reporter; actives raise or lower the signal. Summed up:
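Internal background marker within multiplexed cis-reporter HepG2 system. Cells transiently transfected, dosed 24 h; reporter mRNA measured by RT-PCR, HpaI digestion and capillary electrophoresis. Bidirectional fit relative to DMSO.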

Experiment [3] concerns the target Hepatocyte nuclear factor 6 (Homo sapiens) (UniProt Q9UBC0). The experiment can be described thus: ATG_HNF6_CIS: Attagene CIS-FACTORIAL HepG2 Assay for human Hepatocyte Nuclear Factor 6 (HNF6) (AID 2282952). The following applies: HepG2 Attagene cis-factorial HNF6 reporter transcription; actives raise or lower the signal. Summed up:
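HepG2, transient MRTU transfection (cis promoters); 24 h chemical exposure; total RNA → oligo(dT) RT → PCR → 6-FAM labelling → HpaI cut → CE; bidirectional fit vs DMSO.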

Experiment [4] deals with Heat shock factor protein 1 (Homo sapiens) (UniProt Q00613). As to the kind of experiment: ATG_HSE_CIS: Attagene CIS-FACTORIAL HepG2 Assay for human Heat Shock Transcription Factor 1 (HSE) (AID 2282953). The following applies: HepG2 HSE cis-reporter, Attagene RNA transcription; actives raise or lower the signal. The gist of the method:
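HepG2 cells transfected with cis-promoter reporter units sensing endogenous transcription factor activity; reporter mRNA quantified 24 h post-dose by RT-PCR and capillary electrophoresis of 6-FAM-labelled products. Bidirectional fitting against DMSO.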

The nature of experiment [5]: ATG_MRE_CIS: Attagene CIS-FACTORIAL HepG2 Assay for human Metal Responsive Element (MRE) (AID 2282954). The following applies: HepG2 MRE cis-reporter transcription, Attagene multiplex; actives raise or lower the signal. Summed up: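 HepG2 cells transiently transfected with multiple cis-element reporter units measure endogenous MTF1-driven transcription. After 24 h compound exposure, reporter mRNA is quantified by RT-PCR with 6-FAM labelling, HpaI digestion and capillary electrophoresis; bidirectional fits versus DMSO.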

Experiment [6] can be described thus: ATG_PBREM_CIS: Attagene CIS-FACTORIAL HepG2 Assay for human Phenobarbital-responsive Enhancer Module (PBREM) (AID 2282955). The following applies: HepG2 PBREM cis-reporter, Attagene multiplexed transcription; actives raise or lower the signal. The gist of the method: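 Fluorescence of labelled reporter cDNA fragments, resolved by capillary electrophoresis, gives mRNA induction in transfected HepG2 cells treated for 24 h; DMSO serves as negative control and baseline.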

For experiment [7], the target named is Paired box protein Pax-6 (Homo sapiens) (UniProt P26367). As to the kind of experiment: ATG_Pax6_CIS: Attagene CIS-FACTORIAL HepG2 Assay for human Paired Box 6 (PAX6) (AID 2282956). The conditions noted are these: HepG2 CIS-FACTORIAL PAX6 reporter transcription, RNA readout; actives raise or lower the signal. Summed up: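 After twenty-four hours of chemical exposure, transfected HepG2 cells are harvested for RNA. Cis-promoter reporter transcripts are amplified, fluorescently labelled and sized by capillary electrophoresis, with gain and loss of signal scored against DMSO.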
Paired box protein Pax-6 (Homo sapiens), sequence (P26367 whole entry, looked up): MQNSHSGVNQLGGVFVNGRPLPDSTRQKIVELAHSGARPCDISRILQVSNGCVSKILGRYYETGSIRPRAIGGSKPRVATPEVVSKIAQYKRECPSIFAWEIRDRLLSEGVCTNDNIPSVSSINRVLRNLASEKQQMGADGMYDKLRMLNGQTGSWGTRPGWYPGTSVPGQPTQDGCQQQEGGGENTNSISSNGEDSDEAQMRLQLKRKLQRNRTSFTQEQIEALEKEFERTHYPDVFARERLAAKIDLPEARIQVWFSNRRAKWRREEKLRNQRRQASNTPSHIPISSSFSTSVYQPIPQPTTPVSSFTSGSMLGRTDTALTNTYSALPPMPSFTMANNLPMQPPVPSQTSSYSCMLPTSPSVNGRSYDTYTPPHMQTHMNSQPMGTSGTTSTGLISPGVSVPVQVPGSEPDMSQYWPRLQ

Experiment [8] is described as follows: ATG_PXRE_CIS: Attagene CIS-FACTORIAL HepG2 Assay for human Pregnane X Receptor Element (PXRE) (AID 2282957). The conditions noted are these: HepG2 Attagene CIS-FACTORIAL PXRE reporter, mRNA; actives raise or lower the signal. Summed up:
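Transfect HepG2 with MRTUs (cis promoter elements); dose chemical, incubate 24 h; isolate RNA, RT with oligo(dT), PCR, 6-FAM label, HpaI cut, CE. Gain/loss fit vs DMSO.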

Experiment [9] in a line: ATG_Sox_CIS: Attagene CIS-FACTORIAL HepG2 Assay for human SRY-box transcription factor (SOX) (AID 2282960). The conditions noted are these: HepG2 Attagene cis-factorial SOX reporter, mRNA; actives raise or lower the signal. The gist of the method:
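Transient MRTU transfection of HepG2; 24 h compound incubation; TriZol RNA, oligo(dT) RT, PCR, 6-FAM primer extension, HpaI cut, CE. Bidirectional fit, DMSO = baseline.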

For experiment [10], the target named is Transcription factor Sp1 (Homo sapiens) (UniProt P08047). As to the kind of experiment: ATG_Sp1_CIS: Attagene CIS-FACTORIAL HepG2 Assay for human Specificity Protein 1 (Sp1) (AID 2282961). The following applies: HepG2 Sp1 cis-reporter transcription, actives raise or lower the signal. The gist of the method: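 Endogenous Sp1 activity was gauged in human liver HepG2 cells bearing transfected reporter units under a cis-regulating promoter. After 24 h dosing, reporter mRNA was quantified by RT-PCR with capillary electrophoresis, and activity fitted bidirectionally versus DMSO.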
Transcription factor Sp1 (Homo sapiens), sequence (P08047 whole entry, looked up): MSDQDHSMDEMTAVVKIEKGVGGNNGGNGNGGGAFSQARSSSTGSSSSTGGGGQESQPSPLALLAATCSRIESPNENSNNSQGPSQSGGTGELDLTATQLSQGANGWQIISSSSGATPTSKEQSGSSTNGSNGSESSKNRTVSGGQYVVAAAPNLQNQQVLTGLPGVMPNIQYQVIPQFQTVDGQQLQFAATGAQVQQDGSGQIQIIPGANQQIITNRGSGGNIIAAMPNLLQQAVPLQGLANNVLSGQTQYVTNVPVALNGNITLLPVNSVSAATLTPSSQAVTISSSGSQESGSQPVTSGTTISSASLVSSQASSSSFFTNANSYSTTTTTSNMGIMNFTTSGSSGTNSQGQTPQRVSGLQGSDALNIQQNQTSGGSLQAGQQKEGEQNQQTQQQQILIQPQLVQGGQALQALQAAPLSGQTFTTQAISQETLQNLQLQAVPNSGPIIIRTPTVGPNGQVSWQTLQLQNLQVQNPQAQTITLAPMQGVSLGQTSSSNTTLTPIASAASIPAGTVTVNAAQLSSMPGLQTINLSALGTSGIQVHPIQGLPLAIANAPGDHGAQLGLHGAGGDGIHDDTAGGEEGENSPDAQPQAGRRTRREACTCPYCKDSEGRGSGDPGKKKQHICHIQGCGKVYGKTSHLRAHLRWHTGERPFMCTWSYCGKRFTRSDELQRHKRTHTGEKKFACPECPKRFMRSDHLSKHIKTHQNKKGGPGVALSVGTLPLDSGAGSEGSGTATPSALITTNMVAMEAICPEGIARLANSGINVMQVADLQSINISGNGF

Experiment [11] concerns the target Signal transducer and activator of transcription 3 (Homo sapiens) (UniProt P40763). The experiment can be described thus: ATG_STAT3_CIS: Attagene CIS-FACTORIAL HepG2 Assay for human Signal Transducer and Activator of Transcription 3 (STAT3) (AID 2282963). The conditions noted are these: HepG2, Attagene cis-factorial STAT3 reporter transcription; actives raise or lower the signal. The gist of the method: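 HepG2 cells transiently transfected with cis-element-driven multiple reporter transcription units; after 24 h chemical exposure, reporter mRNA measured by RT-PCR, 6-FAM primer-extension labelling, HpaI digestion and capillary electrophoresis. Bidirectional fitting versus DMSO baseline.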

The nature of experiment [12]: ATG_TA_CIS: Attagene CIS-FACTORIAL HepG2 Assay for human TA Basal Promoter (AID 2282964). The conditions noted are these: HepG2 Attagene CIS-factorial TA basal promoter reporter; actives raise or lower the signal. Summed up: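 HepG2 cells transiently transfected with multiple reporter units under cis promoter elements, reporting endogenous transcription factor activity; this endpoint tracks the TA basal promoter as background control. Reporter mRNA after 24 h dosing measured by RT-PCR/capillary electrophoresis; bidirectional fits versus DMSO.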

Experiment [13] can be described thus: ATG_TCF_b_cat_CIS: Attagene CIS-FACTORIAL HepG2 Assay for human T-Cell-Factor with beta-catenin (TCF/b-cat) (AID 2282965). The following applies: HepG2 TCF/beta-catenin cis-reporter transcription, actives raise or lower the signal. Summed up:
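Using capillary electrophoresis as the read-out, labelled reporter cDNA fragments from transiently transfected HepG2 were sized and quantified. Exposure lasted 24 hours; activity in either direction was referenced to DMSO.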

Experiment [14] can be described thus: ATG_TAL_CIS: Attagene CIS-FACTORIAL HepG2 Assay for human TAL Basal Promoter (AID 2282966).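 Also: background control endpoint measuring basal TAL promoter reporter mRNA not a specific factor.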 The conditions noted are these: HepG2 Attagene cis-factorial TAL promoter reporter; actives raise or lower the signal. The gist of the method:
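Fluorescence of labelled reporter cDNA fragments, resolved by capillary electrophoresis, gave the readout. Human HepG2 liver cells carried transiently transfected cis-element reporter units and were treated for 24 hours; activity was fitted bidirectionally against DMSO.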

Experiment [15] in a line: ATG_TGFb_CIS: Attagene CIS-FACTORIAL HepG2 Assay for human Transforming Growth Factor (TGF) (AID 2282967). The following applies: HepG2 Attagene CIS TGFb reporter, mRNA transcription; actives raise or lower the signal. Summed up:
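HepG2 cells transiently transfected with cis-promoter-driven multiple reporter units measure endogenous TF activity; reporter mRNA quantified at 24 h by RT-PCR, FAM labeling, HpaI digestion and capillary electrophoresis. Bidirectional fit vs DMSO.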

Experiment [16] is described as follows: ATG_VDRE_CIS: Attagene CIS-FACTORIAL HepG2 Assay for human Vitamin D Receptor Element (VDRE) (AID 2282968). The conditions noted are these: HepG2 VDRE cis-reporter transcription, actives raise or lower the signal. Summed up:
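HepG2 cells transiently transfected with cis-element reporter units, dosed 24 h; reporter mRNA measured by RT-PCR, 6-FAM labeling, HpaI digestion and capillary electrophoresis. Activity fitted bidirectionally against DMSO baseline.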

A short description of experiment [17]: ATG_PPRE_CIS: Attagene CIS-FACTORIAL HepG2 Assay for human Peroxisome Proliferator-activated Response Element (PPRE) (AID 2282958). The conditions noted are these: HepG2 PPRE cis-element reporter, Attagene transcription factor profiling; actives raise or lower the signal. Summed up:
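Cells are first transfected transiently with the multiplexed reporter library, then dosed for 24 h. Total RNA is reverse-transcribed, amplified, fluorescently end-labeled and HpaI-cut before capillary electrophoresis; activity is fitted bidirectionally against DMSO controls.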

The nature of experiment [18]: ATG_RORE_CIS: Attagene CIS-FACTORIAL HepG2 Assay for human RAR-related Orphan Receptor Element (RORE) (AID 2282959). The conditions noted are these: HepG2 Attagene cis-factorial RORE reporter, mRNA; actives raise or lower the signal. Summed up:
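Cells were HepG2 carrying transfected cis-regulated reporter constructs, dosed for 24 hours. Total RNA was reverse-transcribed and reporter cDNA amplified, fluorescently labeled and sized by capillary electrophoresis. Activity was fitted bidirectionally relative to DMSO.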

The nature of experiment [19]: ATG_SREBP_CIS: Attagene CIS-FACTORIAL HepG2 Assay for human Sterol Regulatory Element Binding (SREBP) (AID 2282962). The following applies: HepG2 Attagene cis-factorial SREBP reporter, mRNA; actives raise or lower the signal. Summed up:
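Twenty-four hours after chemical dosing of transfected HepG2 cultures, reporter RNA was converted to cDNA, amplified, end-labelled with 6-FAM and resolved by capillary electrophoresis. Responses were fitted relative to DMSO.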

In experiment [20] the target is Hypoxia-inducible factor 1-alpha (Homo sapiens) (UniProt Q16665). As to the kind of experiment: ATG_HIF1a_CIS: Attagene CIS-FACTORIAL HepG2 Assay for human Hypoxia Inducible Factor 1 (HIF1A) (AID 2282951). The following applies: HepG2 Attagene cis-factorial HIF1a reporter transcription; actives raise or lower the signal. The gist of the method:
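Measures endogenous transcription-factor activity through cis-regulated reporter mRNA in HepG2. Cells dosed 24 h; transcripts quantified by RT-PCR with 6-FAM-labelled products separated by capillary electrophoresis; DMSO serves as negative control.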

“And” between values parts separate entries of the source, which are not always exact repeats. Equal entries are not always repeated. Where a structure was tested more than once in an assay, its records may differ in their call. The source made the active and inactive calls. The calls were made as follows: active = hit-call score of the fitted dose curve at least 0.9, where 1 is the maximum; inactive = score below 0.9.

Heat shock factor protein 1 (Homo sapiens), sequence (Q00613 whole entry, looked up): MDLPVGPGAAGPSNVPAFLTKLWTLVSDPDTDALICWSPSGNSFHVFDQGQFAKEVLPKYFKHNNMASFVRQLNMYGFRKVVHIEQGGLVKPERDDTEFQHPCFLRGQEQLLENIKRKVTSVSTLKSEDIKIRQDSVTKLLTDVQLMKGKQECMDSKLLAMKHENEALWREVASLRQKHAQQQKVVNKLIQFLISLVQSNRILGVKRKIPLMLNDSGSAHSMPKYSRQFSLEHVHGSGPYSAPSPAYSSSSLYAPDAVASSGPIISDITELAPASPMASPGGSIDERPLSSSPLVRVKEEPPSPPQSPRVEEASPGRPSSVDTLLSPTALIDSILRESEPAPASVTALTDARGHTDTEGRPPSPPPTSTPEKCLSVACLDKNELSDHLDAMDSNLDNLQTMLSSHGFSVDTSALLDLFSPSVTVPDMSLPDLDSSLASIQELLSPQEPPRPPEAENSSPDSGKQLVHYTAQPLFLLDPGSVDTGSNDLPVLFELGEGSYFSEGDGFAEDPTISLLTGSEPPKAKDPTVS
Hepatocyte nuclear factor 6 (Homo sapiens), sequence (Q9UBC0 whole entry, looked up): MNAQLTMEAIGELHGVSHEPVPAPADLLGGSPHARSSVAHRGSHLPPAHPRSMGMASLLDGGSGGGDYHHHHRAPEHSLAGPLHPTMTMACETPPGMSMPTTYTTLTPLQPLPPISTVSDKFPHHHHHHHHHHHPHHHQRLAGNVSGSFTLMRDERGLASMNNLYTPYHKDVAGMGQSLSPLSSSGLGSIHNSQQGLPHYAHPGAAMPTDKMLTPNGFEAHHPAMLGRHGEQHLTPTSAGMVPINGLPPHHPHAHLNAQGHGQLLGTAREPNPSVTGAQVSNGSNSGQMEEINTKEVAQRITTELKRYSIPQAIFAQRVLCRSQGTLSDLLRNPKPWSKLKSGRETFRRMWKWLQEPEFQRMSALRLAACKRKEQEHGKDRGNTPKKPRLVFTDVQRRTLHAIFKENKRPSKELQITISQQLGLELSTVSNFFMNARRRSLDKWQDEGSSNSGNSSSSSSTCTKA
Signal transducer and activator of transcription 3 (Homo sapiens), sequence (P40763 whole entry, looked up): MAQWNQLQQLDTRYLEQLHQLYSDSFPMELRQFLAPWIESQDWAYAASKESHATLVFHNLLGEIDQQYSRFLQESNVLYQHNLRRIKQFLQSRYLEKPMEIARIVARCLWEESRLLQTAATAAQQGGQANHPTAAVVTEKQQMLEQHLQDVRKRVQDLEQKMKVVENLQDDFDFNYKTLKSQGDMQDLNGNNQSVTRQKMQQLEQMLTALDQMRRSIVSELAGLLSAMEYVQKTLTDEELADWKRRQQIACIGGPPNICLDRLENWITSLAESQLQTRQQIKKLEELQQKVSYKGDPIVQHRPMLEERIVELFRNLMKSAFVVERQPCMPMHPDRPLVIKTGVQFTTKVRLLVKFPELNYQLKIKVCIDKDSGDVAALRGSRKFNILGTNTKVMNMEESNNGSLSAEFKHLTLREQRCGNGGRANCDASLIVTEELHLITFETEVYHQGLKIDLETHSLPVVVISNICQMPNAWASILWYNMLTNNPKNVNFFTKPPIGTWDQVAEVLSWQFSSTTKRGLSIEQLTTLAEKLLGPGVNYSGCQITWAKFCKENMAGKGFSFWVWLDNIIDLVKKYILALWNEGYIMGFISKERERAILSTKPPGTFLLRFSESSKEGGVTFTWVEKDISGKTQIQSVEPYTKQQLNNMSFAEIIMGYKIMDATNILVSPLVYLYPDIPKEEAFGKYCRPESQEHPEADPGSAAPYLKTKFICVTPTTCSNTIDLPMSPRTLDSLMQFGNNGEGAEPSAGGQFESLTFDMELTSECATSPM
Hypoxia-inducible factor 1-alpha (Homo sapiens), sequence (Q16665 whole entry, looked up): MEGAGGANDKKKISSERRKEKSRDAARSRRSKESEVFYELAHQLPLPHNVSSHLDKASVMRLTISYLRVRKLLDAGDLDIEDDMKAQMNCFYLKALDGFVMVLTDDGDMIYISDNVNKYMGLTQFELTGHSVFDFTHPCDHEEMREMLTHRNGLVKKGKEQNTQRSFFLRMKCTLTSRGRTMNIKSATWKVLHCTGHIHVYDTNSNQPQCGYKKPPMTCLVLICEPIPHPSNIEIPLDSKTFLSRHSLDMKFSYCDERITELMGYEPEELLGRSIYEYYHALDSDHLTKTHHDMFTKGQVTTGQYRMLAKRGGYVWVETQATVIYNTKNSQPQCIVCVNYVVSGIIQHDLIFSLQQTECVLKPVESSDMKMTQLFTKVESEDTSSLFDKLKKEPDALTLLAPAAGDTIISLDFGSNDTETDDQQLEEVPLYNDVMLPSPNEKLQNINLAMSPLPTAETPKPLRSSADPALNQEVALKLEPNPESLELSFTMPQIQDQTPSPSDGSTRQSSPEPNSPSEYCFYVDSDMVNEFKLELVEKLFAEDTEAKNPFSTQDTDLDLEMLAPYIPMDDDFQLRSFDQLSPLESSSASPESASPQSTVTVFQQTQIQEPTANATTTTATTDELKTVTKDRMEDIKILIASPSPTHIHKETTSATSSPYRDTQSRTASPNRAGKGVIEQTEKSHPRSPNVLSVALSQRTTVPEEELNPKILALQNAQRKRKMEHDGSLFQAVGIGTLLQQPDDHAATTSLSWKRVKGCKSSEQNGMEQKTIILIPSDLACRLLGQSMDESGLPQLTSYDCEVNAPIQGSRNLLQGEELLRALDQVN

What is called AC50 is the concentration at which the activity in the assay is half-maximal. Take `c1cnc2c(c1)ccc1cccnc12`: the call in experiment [1], in experiment [2], in experiment [3], in experiment [4], in experiment [5] and in experiment [6] was inactive. The compound was called inactive in [7], in [8], in experiment [9], in [10], in [11] and in experiment [12]. Besides, the call in experiment [13], in experiment [14], in experiment [15] and in experiment [16] was inactive. For the same compound, the AC50 is 144 µM (active) in experiment [4], 100 µM (active) in [6] and 161 µM (active) in experiment [16].

With `CC1=NN(c2ccccc2)C(=O)C1`, the call in experiment [1], in experiment [2], in experiment [3], in [4], in experiment [5] and in experiment [7] was inactive. Besides, the compound was classed as inactive in experiment [17], in experiment [18], in experiment [9], in experiment [10], in experiment [19] and in experiment [11]. The outcome in [12], in [13], in [14] and in experiment [15] was inactive. Moreover, the concentration at half-maximal activity (AC50) in experiment [8] was 66.2 µM (active) and 60 µM (active).

Turning to `CC[N+](CC)(CC)Cc1ccccc1`, the compound was called inactive in experiment [1], in experiment [2], in experiment [20], in experiment [3], in experiment [4] and in [5]. The result in experiment [6], in experiment [8], in [17], in [18], in [9] and in [10] was inactive. Also, the result in [11], in experiment [12], in experiment [13], in [14], in experiment [15] and in experiment [16] was inactive.

The values above are taken from PubChem BioAssay (EPA / NIEHS).
